Test results published in PubChem BioAssay (NCI).
Compounds without any hit were thinned out: in the full panel of roughly 79,000, 15% have a hit. Values without a mark were called inactive. The source made the active and inactive calls. Rule as the data show it: active = growth inhibition above about 70%; inactive = the rest.

Test: NCI Yeast Anticancer Drug Screen. Data for the rad52 strain (AID 147);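 also: 0% = growth of vehicle-treated control cultures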
Conditions: S. cerevisiae rad52 mutant growth inhibition, stronger effect = higher value
Method: Growth inhibition of yeast strains with defined genetic alterations is measured as a screen for potential anti-cancer activity. Selected strains with alterations in DNA damage repair or cell cycle control were exposed to compounds and growth inhibition was measured relative to vehicle treated controls. The strain used in this assay is rad52

Compound	growth inhibition (at 1.2 µM)	growth inhibition (at 3.7 µM)	growth inhibition (at 11.0 µM)	growth inhibition (at 33.0 µM)	growth inhibition (at 100.0 µM)
CS(=O)(=O)OCCN(CCOS(C)(=O)=O)c1ccc(C=O)cc1	11%	33%	62%	83% (active)	91% (active)
O=Cc1ccc(C(F)(F)F)cc1.[C-]#[O+].[C-]#[O+].[C-]#[O+].[Cr]	9%	17%	39%	65%	70% (active)
O=C(COc1ccc(Cl)cc1Cl)NO	-5%	0%	8%	28%	69%
COC(=O)C1C2c3ccccc3C(c3ccccc32)C1C(=O)OC (stereo not given)	3%	10%	9%	10%	10%
O=P(Oc1ccc(Cl)cc1)(Oc1ccc(Cl)cc1)N1CC1	-1%	1%	0%	8%	53%
Cc1nc2ccccc2cc1C[N+]12CN3CN(CN(C3)C1)C2	1%	3%	6%	29%	90% (active)
OC(c1ccc(Br)cc1)C(Cl)(Cl)Cl (stereo not given)	-5%	-1%	5%	87% (active)	98% (active)
Oc1ccc(Cl)cc1Cc1ccccc1	-21%	4%	70% (active)	98% (active)	98% (active)
